This is one part of the list. Active and inactive are the calls of the source.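 How the source made its calls, unless noted: active means mean inhibition of the reporter signal across four replicates at the single tested dose of 50% or more; inactive means the rest.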
Experiment: HIF-2a reporter inhibitor retest, confirmation, luminescence, 786-0 RCC cells (AID 651580;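 active means mean inhibition across four replicates of at least 40 percent at the single tested concentration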)
Settings: HIF-2a luciferase reporter luminescence, overnight, at 18.8 µM, stronger effect = higher value

Compound | inhibition
Cc1ccccc1C(CC(=O)c1cccs1)C(C#N)C#N (centres undefined) | 28.4% (inactive)
NC(N)=Nc1nc(-c2ccccc2)c2cc(Cl)ccc2n1 | 17.8% (inactive)
Cc1coc2c(O)cc3c(c12)OC1(N2CCCCC2)C(=O)NCCCC31 (centres undefined) | 1.41% (inactive)
O=[N+]([O-])/C=C/c1ccc2c(ccn2Cc2ccccc2)c1 | 45.4% (active)
O=C1C=C(c2ccc(Cl)cc2)C(=O)N1Nc1ccccc1 | 95.2% (active)
CCOC(=O)C(=Cc1ccccc1OC)C(=O)OCC | 57.5% (active)
COc1cc2c(cc1O)C(SC)=NC(C)(C)C2 | 2.51% (inactive)
CCCc1[nH]nc2c1C(C1CC=CCC1)C(C#N)=C(N)O2 (centres undefined) | 8.58% (inactive)
CCOc1cc(/C=C(/C#N)c2ccc(Cl)cc2)cc(Cl)c1OCC(=O)O | 98.1% (active)
COc1ccc(C(=O)/C=C/c2ccc(-c3ccccc3)cc2)cc1CSCC(=O)O | -10.7% (inactive)

Experiment: HIF-1a luciferase reporter signal reduction – MiaPaCa-2 cells, single concentration, counter-screen for HIF-2a inhibitor project, confirmation (AID 651589)
Settings: MiaPaCa-2 HIF-1a luciferase reporter, desferoxamine, overnight; at 18.8 µM; stronger effect = higher value

Compound | inhibition
COc1ccc(-c2oc3ncnc(NCCCO)c3c2-c2ccc(OC)cc2)cc1 | 82.4% (active)
COCC(C)n1c(C)cc(C(=O)COc2ccc(C)nc2[N+](=O)[O-])c1C (centres undefined) | 41.4% (inactive)
CCN(CC)CCCC(C)n1c2nc(=O)[nH]c(=O)c-2nc2cc(Cl)ccc21 (centres undefined) | 50% (inactive)
Cc1cc(-c2n[nH]c(=S)n2/N=C/C(Br)=C/c2ccccc2)n[nH]1 | 105% (active)
O=S(=O)([N-]c1nc2ccccc2nc1-[n+]1ccc(Cc2ccccc2)cc1)c1ccc(Br)s1 | 79.1% (active)
Cc1cccc(C(=O)Nc2ccc(CC(=O)O)cc2)c1 | 44.8% (inactive)
Cc1cc(Cl)c(S(=O)(=O)Nc2ccc3c(c2)OCCO3)cc1OCC(N)=O | 52.6% (active)
COC(=O)CCNc1ccc2c(c1)OCCO2 | 56.6% (active)
CCN1CCC(O)(/C=C/c2ccc(C)cc2)C(C(=O)/C=C/c2ccc(C)cc2)C1 (centres undefined) | 105% (active)
COC(=O)c1c(NC(=O)CCCC(=O)O)sc2c1CCCCC2 | 27.3% (inactive)
O=C(Nc1ccccc1)c1nnsc1S(=O)(=O)c1ccc(Cl)cc1 | -5.15% (inactive)
Cc1nnnn1/C(=C\c1ccccc1)C(=O)OCC(=O)N1CC2(C)CC1CC(C)(C)C2 (centres undefined) | 67.3% (active)
Cc1ccc(-c2noc(CNC(=O)c3ccoc3C)n2)cc1 | -16.7% (inactive)
CCC(C)(C)c1ccc(Oc2ccc(NC(=O)COC(=O)C3=COCCO3)cc2)cc1 | 92.9% (active)
O=C(CN1CCN(C2CCS(=O)(=O)C2)CC1)N1N=C(c2ccc(Cl)cc2)CC1c1ccco1 (centres undefined) | 74.8% (active)
Cc1ccccc1C(CC(=O)c1cccs1)C(C#N)C#N (centres undefined) | 100% (active)
NC(N)=Nc1nc(-c2ccccc2)c2cc(Cl)ccc2n1 | 107% (active)
Cc1coc2c(O)cc3c(c12)OC1(N2CCCCC2)C(=O)NCCCC31 (centres undefined) | 107% (active)
O=[N+]([O-])/C=C/c1ccc2c(ccn2Cc2ccccc2)c1 | 104% (active)
O=C1C=C(c2ccc(Cl)cc2)C(=O)N1Nc1ccccc1 | 41% (inactive)
CCOC(=O)C(=Cc1ccccc1OC)C(=O)OCC | 75.7% (active)
COc1cc2c(cc1O)C(SC)=NC(C)(C)C2 | 66.5% (active)
CCCc1[nH]nc2c1C(C1CC=CCC1)C(C#N)=C(N)O2 (centres undefined) | 39.6% (inactive)
CCOc1cc(/C=C(/C#N)c2ccc(Cl)cc2)cc(Cl)c1OCC(=O)O | 91.2% (active)
COc1ccc(C(=O)/C=C/c2ccc(-c3ccccc3)cc2)cc1CSCC(=O)O | 62.4% (active)

Experiment: inhibitors of PAF-induced NFkB signaling in CF airway cells, dose response, cell-based, uHTS hits, panel, cytotoxicity readout (AID 624344)
Settings: CF bronchial epithelial cells, PAF-induced NFkB reporter inhibition, with PAF, run 1; at 79 µM (top of the series) unless noted

Compound | inhibition
N#CC(C#N)=C1SC(=Nc2ccccc2)C(=Nc2ccccc2)N1c1ccccc1 | 98.5%
CC(C)C[C@@H](CN1CCCC1CN1C(=S)NC[C@@H]1Cc1ccc(O)cc1)N1C[C@H](Cc2ccc(O)cc2)N(CC2CCCCCC2)C1=S (some centres undefined) | 116%
Cc1cccc(N(Cc2cc(=O)[nH]c3ccccc23)C(=O)CCl)c1 | 95.1%
O=C(COC(=O)c1ccccc1C(=O)c1ccc(Cl)c([N+](=O)[O-])c1)NC1CCCCCC1 | 110%
COc1ccc2[nH]cc(C(=O)CCl)c2c1 | 96.8%
CCS(=O)(=O)c1ncc(Cl)c(C(=O)Nc2ccccc2OC)n1 | 95.8%
Clc1ccc(Cn2ncc3c(N4CCN(c5ccccc5)CC4)ncnc32)cc1 | 109%
CCOC(=O)C1=C(CC)Nc2ccccc2N=C1NC(=O)Nc1ccc(Cl)c(Cl)c1 | 113%
CCOC(=O)c1sc(NC(=O)c2cccc(S(=O)(=O)N3CCc4ccccc43)c2)c(C#N)c1C | 79.6%
COc1ccc(OC)c(N(CCN2C(=O)c3ccccc3C2=O)C(=O)CCl)c1 | 106%
Cc1nn(-c2ccccc2)c(Cl)c1C(=O)N1CCN(c2ncnc3c2cnn3-c2ccccc2)CC1 | 114%
O=Nc1ccc(NO)c2ccccc12 | 77.1% [at 39.5 µM]
O=C(NCCC1=CCCCC1)c1coc(=O)c(Br)c1 | 79.7%
CCOc1ccccc1NC(=O)c1nc(S(=O)(=O)Cc2ccccc2)ncc1Cl | 78%

Reference: PubChem BioAssay
